From PubChem
Sampled rows, rich in hits. Any-hit rate of the full collection: about 9.2%.
FLuc counter: firefly luciferase modulation, counter-screen for miR-21 project; purified FLuc, Km substrates, luminescence inhibition; Potency, µM (top dose mostly 57.5 µM), most hits filed as inhibitors; 360,000 tested, 6.9% active; also: nearly all actives have a fitted effect of over 55% in size
Target sequence (P08659 whole entry, looked up): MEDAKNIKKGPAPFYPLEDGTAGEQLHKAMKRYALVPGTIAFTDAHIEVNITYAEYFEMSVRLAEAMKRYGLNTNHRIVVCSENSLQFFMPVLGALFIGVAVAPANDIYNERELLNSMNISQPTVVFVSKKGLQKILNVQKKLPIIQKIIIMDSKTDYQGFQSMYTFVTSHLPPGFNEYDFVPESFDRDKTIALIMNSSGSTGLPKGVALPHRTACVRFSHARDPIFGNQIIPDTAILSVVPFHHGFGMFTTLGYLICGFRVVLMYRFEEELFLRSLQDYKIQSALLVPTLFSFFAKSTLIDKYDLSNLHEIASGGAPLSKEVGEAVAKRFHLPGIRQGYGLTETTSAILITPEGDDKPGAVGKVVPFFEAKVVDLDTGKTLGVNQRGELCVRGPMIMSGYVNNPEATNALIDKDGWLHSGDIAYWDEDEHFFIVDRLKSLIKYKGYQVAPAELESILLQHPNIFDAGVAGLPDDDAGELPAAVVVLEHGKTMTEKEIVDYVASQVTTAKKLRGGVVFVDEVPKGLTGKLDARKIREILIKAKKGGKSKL
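Biochemical qHTS of compounds, final roughly 60 µM downward over six points, against 10 nM purified firefly luciferase using Km concentrations of substrates (10 uM D-luciferin, 10 uM ATP) in Tris acetate pH 7.5 buffer; luminescence output.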
NPC1 promoter act: activators of NPC1 promoter; Potency, µM (series often up to 9.22 µM), most hits filed as activators; Huh7 NPC1 promoter luciferase reporter, 24 h; 320,000 tested, 2.4% active; AID 485313; also: nearly all actives have a fitted effect of over 60% in size
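NPC1 promoter–luciferase Huh7 cells; 24 h compound; luminescence.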
SMN2 splice up: SMN2 splice variant enhancement. Potency, µM (series often up to 46.1 µM), most hits filed as activators. HEK293 SMN2-luciferase splicing reporter, luminescence, 30-36 h. 210,000 tested, 2.8% active. AID 1458; also: nearly all actives have a fitted effect of over 55% in size
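HEK293 cells carry an SMN2 minigene-luciferase reporter in which exon 7 inclusion puts luciferase in frame. Cells were seeded at 2000 cells/well, attached for 10-12 hours, then exposed to compounds for 30-36 hours at 37C before ONE-Glo luminescence.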
Rab9 prom act: activates the Rab9 promoter; Huh7 Rab9 promoter-luciferase reporter, luminescence, 24 h; Potency, µM (highest dose often 9.22 µM), hits mostly activators; 320,000 tested, 2.8% active; AID 485297; also: nearly all actives have a fitted effect of over 60% in size
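Stable Rab9-luc Huh7, 1500 cells/well, 2 h settle; cmpd in DMSO, 24 h, 37 °C/5% CO2; luciferase reagent 10 min RT; luminescence.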
ELG1 genotoxic: inducers of genotoxicity in HEK293T ELG1-luciferase cells | Potency, µM (series often up to 46 µM), hits mostly activators | 330,000 tested, 1.3% active | HEK293T ELG1-luciferase reporter, luminescence, 16 h | AID 504466; also: nearly all actives have a fitted effect of over 60% in size
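After overnight (16 hr) compound treatment at 37 °C, ELG1-luciferase HEK293T cells were lysed with ONE-Glo; luminescence quantified 30 min later at room temperature.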
ELG1 repair inh: ELG1-dependent DNA repair inhibition; HEK293T ELG1-luciferase reporter, luminescence, 16 h; DNA damage induced by 5-fluorouridine; Potency, µM (titrated, usually from 46.1 µM), actives largely listed as inhibitors; 330,000 tested, 2.3% active; also: nearly all actives have a fitted effect of over 55% in size
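In this reporter screen, reduction of luminescence relative to DMSO vehicle indicated activity. Compounds and 5-fluorouridine were added together to 2,000 cells per well, incubated for 16 hr at 37 °C, then developed with ONE-Glo.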
A number is an active result. Calls follow the shape of the dose curve; as a rule, active = well fitted curve in the direction sought with a large enough effect; inconclusive = small, poorly fitted or top-dose-only effect, or another doubt; inactive = no such curve, though single readings can be large; an effect the other way counts as inactive or inconclusive.

CCOC(=O)c1ccc(N2Cc3ccccc3C2=NC(=O)c2cccs2)cc1 was read as FLuc counter inconclusive, NPC1 promoter act inactive, SMN2 splice up inactive, Rab9 prom act inactive, ELG1 genotoxic inconclusive and ELG1 repair inh inconclusive.
`OCCN(CCO)c1nc(N2CCCCC2)c2nc(N(CCO)CCO)nc(N3CCCCC3)c2n1` gave FLuc counter inactive, NPC1 promoter act inactive, SMN2 splice up inactive, Rab9 prom act inactive, ELG1 genotoxic inactive and ELG1 repair inh 0.46µM.
Cc1ccc(C(=O)Oc2ccc3ccc(=O)oc3c2)cc1 was read as FLuc counter 2.39µM, NPC1 promoter act inactive, Rab9 prom act inactive, ELG1 genotoxic inactive and ELG1 repair inh inactive.
`Cn1cnnc1SCC(=O)Nc1sc2c(c1C#N)CCCCC2` gave FLuc counter 26.9µM, NPC1 promoter act inactive, SMN2 splice up inactive, Rab9 prom act inactive, ELG1 genotoxic inactive and ELG1 repair inh inconclusive.
`COC(=O)c1ccccc1N/C=C/C(=O)c1ccc(Br)cc1` gave FLuc counter 17µM, NPC1 promoter act inactive, SMN2 splice up 11µM, Rab9 prom act inconclusive, ELG1 genotoxic inactive and ELG1 repair inh inconclusive.
For Clc1ccc(-c2nnc(-c3ccccc3)c(-c3ccccc3)n2)cc1 the results were FLuc counter inactive, NPC1 promoter act inactive, Rab9 prom act inactive, ELG1 genotoxic inactive and ELG1 repair inh inactive.
For Cc1ccccc1OCC(=O)Nc1cccc(C(=O)O)c1 the results were FLuc counter 0.095µM, NPC1 promoter act inconclusive, SMN2 splice up 1.6µM, Rab9 prom act inconclusive, ELG1 genotoxic inactive and ELG1 repair inh inconclusive.
For NS(=O)(=O)c1ccc(N/C=C/C(=O)c2ccc(Br)cc2)cc1 the results were FLuc counter inactive, NPC1 promoter act inconclusive, SMN2 splice up inconclusive, Rab9 prom act 2.8µM, ELG1 genotoxic inconclusive and ELG1 repair inh inconclusive.
`CC(C)(C)C(=O)Nc1nnc(SCc2cccc(F)c2)s1` gave FLuc counter 19µM, NPC1 promoter act inconclusive, SMN2 splice up inconclusive, Rab9 prom act 2µM, ELG1 genotoxic inactive and ELG1 repair inh inconclusive.
For O=C(NCc1cn2ccccc2n1)c1ccc2c(c1)OCO2 the results were FLuc counter inactive, NPC1 promoter act inactive, SMN2 splice up inactive, Rab9 prom act inactive, ELG1 genotoxic inactive and ELG1 repair inh inactive.
Screening O=c1cc(-c2ccc(O)cc2)oc2ccccc12 returned FLuc counter 10.7µM, NPC1 promoter act inconclusive, SMN2 splice up inconclusive, Rab9 prom act inconclusive, ELG1 genotoxic inconclusive and ELG1 repair inh inconclusive.
CCOc1c(Cl)cc(/C=C/C(=O)N(CC)CC(=O)Nc2ccc(NC(C)=O)cc2)cc1OC was read as FLuc counter inactive, NPC1 promoter act inactive, Rab9 prom act inactive, ELG1 genotoxic inactive and ELG1 repair inh 15µM.
Screening Cc1cc(C)c(NC(=O)CSCc2c(C)noc2C)c(Cl)c1 returned FLuc counter inactive, NPC1 promoter act inactive, Rab9 prom act inactive, ELG1 genotoxic inactive and ELG1 repair inh inactive.
For O=C(CC1CC2CCC1C2)OCC(=O)c1c[nH]c2ccccc12 (centres undefined) the results were FLuc counter 15µM, NPC1 promoter act inactive, SMN2 splice up inactive, Rab9 prom act inactive, ELG1 genotoxic inactive and ELG1 repair inh inconclusive.
Screening O=[N+]([O-])c1ccc(-c2nn(-c3ccccc3)cc2/C=N/n2c(-c3ccncc3)n[nH]c2=S)cc1 returned FLuc counter inactive, NPC1 promoter act inactive, Rab9 prom act inactive, ELG1 genotoxic inactive and ELG1 repair inh inconclusive.
`COc1ccc(C(=O)Nc2cnc3ccccn3c2=O)cc1` gave FLuc counter 17µM, NPC1 promoter act 2.8µM, SMN2 splice up 18µM, Rab9 prom act 3.5µM, ELG1 genotoxic inconclusive and ELG1 repair inh inconclusive.
Screening CSc1ccc(CCNC(=O)c2cc(C)nn2-c2ccccc2)cc1 returned FLuc counter inactive, NPC1 promoter act inactive, Rab9 prom act inactive, ELG1 genotoxic inactive and ELG1 repair inh inactive.
`O=C1/C(=C/c2cccnc2)CCc2c1[nH]c1ccccc21` gave FLuc counter 9.5µM, NPC1 promoter act inactive, Rab9 prom act 3.2µM, ELG1 genotoxic inactive and ELG1 repair inh inactive.
Clc1cccc(CN2CCN(Cc3nc(CCc4ccccc4)no3)CC2)c1 was read as FLuc counter inactive, NPC1 promoter act inactive, Rab9 prom act inactive, ELG1 genotoxic inactive and ELG1 repair inh inactive.
CC(C)(C)c1ccc(OCCNC(=S)NC(=O)c2cccnc2)cc1 was read as FLuc counter inconclusive, NPC1 promoter act inactive, SMN2 splice up inactive, Rab9 prom act inactive, ELG1 genotoxic inactive and ELG1 repair inh inactive.
Screening C=C(C)Cn1cnc2c(oc3nc4c(cc32)CCCC4)c1=O returned FLuc counter 21µM, NPC1 promoter act 2.5µM, Rab9 prom act 1.6µM, ELG1 genotoxic inconclusive and ELG1 repair inh inconclusive.
`O=C(Nc1ccc2c(c1)OCCO2)c1cccc(S(=O)(=O)N2CCOCC2)c1` gave FLuc counter inconclusive, NPC1 promoter act inconclusive, SMN2 splice up inconclusive, Rab9 prom act 4.5µM, ELG1 genotoxic inconclusive and ELG1 repair inh inconclusive.
`Nc1c(C(=O)c2cccs2)oc2ccccc12` gave FLuc counter 15µM, NPC1 promoter act inconclusive, SMN2 splice up inconclusive, Rab9 prom act inactive, ELG1 genotoxic inactive and ELG1 repair inh inconclusive.
`COc1cc(/C=C/C(=O)c2ccc3c(c2)OCO3)cc(Cl)c1O` gave FLuc counter 8.5µM, NPC1 promoter act inactive, Rab9 prom act inactive, ELG1 genotoxic inactive and ELG1 repair inh inactive.
For COc1ccc(NC(=O)Cn2cc(S(=O)(=O)N3CCC(C)CC3)c3ccccc3c2=O)cc1Cl the results were FLuc counter inactive and SMN2 splice up inactive.
`COc1cccc(N2CC(NC(=O)/C=C\c3ccc4c(c3)OCO4)CC2=O)c1` (centres undefined) gave FLuc counter inactive.
Screening Cc1ccc(OCc2nc(-c3ccc(C(=O)NCCc4ccc(Cl)cc4)cc3)oc2C)cc1 returned FLuc counter inactive.
For CCOc1ccc(NC(=O)Nc2cccs2)cc1 the results were FLuc counter 1.5µM, NPC1 promoter act 0.89µM, SMN2 splice up 11µM, Rab9 prom act 1.4µM, ELG1 genotoxic 4.6µM and ELG1 repair inh inconclusive.
COC(=O)c1ccccc1C(=O)N(Cc1cccnc1)CC1CCCN(C2CCCCC2)C1 (centres undefined) was read as FLuc counter inactive, NPC1 promoter act inactive, Rab9 prom act inactive, ELG1 genotoxic inactive and ELG1 repair inh inactive.
For COc1ccc(CN2C(=O)c3cccnc3C2=O)cc1S(=O)(=O)NC1CCCCC1C (centres undefined) the results were FLuc counter inactive, NPC1 promoter act inactive, Rab9 prom act inactive, ELG1 genotoxic inactive and ELG1 repair inh inactive.
Screening CCN(CC)CCN1C(=O)C(=O)/C(=C(/O)c2cnn(-c3ccccc3)c2C)C1c1ccc(C)o1 (centres undefined) returned FLuc counter inconclusive, NPC1 promoter act inactive, SMN2 splice up inactive, Rab9 prom act inconclusive, ELG1 genotoxic inconclusive and ELG1 repair inh inconclusive.
